Reference: PubChem BioAssay (Tox21)
A number with no mark means an inactive call. Records with an inconclusive call do not appear. A call without a number means that no potency is given here. Active and inactive are the calls of the source. Unless noted, the call rests on the fitted dose curve; in most records, active means well fitted curve in the direction sought with a large enough effect in the repeat runs; inconclusive means weak or mixed curves; inactive means no such curve, though single readings can be large; an effect the other way counts as inactive or inconclusive.

How the values were obtained:
[1] = qHTS assay to identify small molecule agonists of the progesterone receptor (PR) signaling pathway - cell viability counter screen (AID 1346799; calls by dose curve; further: nearly all actives have a fitted effect of over 45% in size)
Summary of the method: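 Cytotoxicity measured by CellTiter-Glo luminescence (30 min, RT) in the same wells as the PR beta-lactamase agonist read. Those HEK293T cells had 16 h compound treatment at 37 C in 2% charcoal-stripped FBS medium.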

[2] = qHTS assay to identify small molecule antagonists of the TGF-beta/Smad signaling pathway - cell viability counter screen (AID 1346824); further: nearly all actives have a fitted effect of over 50% in size
Summary of the method: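 SBE-bla HEK 293T cells were plated overnight at 37 C, then given compounds in DMSO plus TGF-beta1 (added as 0.25 ng/mL solution) for 5 hr. After the bla read, CellTiter-Glo was added to the same wells and luminescence read after 30 min at room temperature.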

[3] = qHTS assay to identify small molecule agonists of the TGF-beta/Smad signaling pathway - cell viability counter screen (AID 1346829); further: top concentration of the series differs between compounds; nearly all actives have a fitted effect of over 45% in size
Summary of the method: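 After overnight seating at 37 C and 5% CO2, reporter cells got compounds for 5 hr and FRET substrate for 2 hr; cell viability then came from CellTiter-Glo luminescence.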

[4] = qHTS assay to identify small molecule agonists of the TGF-beta/Smad signaling pathway (AID 1346859; active means well fitted activation curve with a large enough effect in the signal ratio in the repeat runs, not every such curve was filed as active; the % refers to the signal ratio; further: series mostly up to about 77 µM)
Summary of the method: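 Fluorescence (ex 405 nm; em 460 and 530 nm) was read 2 h after LiveBLAzer FRET substrate at RT. The preceding compound treatment of overnight-plated SBE-bla HEK293T cells lasted 5 h at 37 C.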

[5] = target: Thyrotropin-releasing hormone receptor (Homo sapiens) (UniProt P34981); assay: qHTS assay to identify small molecule antagonists of the thyrotropin-releasing hormone receptor (TRHR) signaling pathway (AID 1346877; active means well fitted inhibition curve with a large enough effect in the repeat runs, not every such curve was filed as active; further: series mostly up to about 51 µM)
Thyrotropin-releasing hormone receptor (Homo sapiens), sequence (P34981 whole entry, looked up): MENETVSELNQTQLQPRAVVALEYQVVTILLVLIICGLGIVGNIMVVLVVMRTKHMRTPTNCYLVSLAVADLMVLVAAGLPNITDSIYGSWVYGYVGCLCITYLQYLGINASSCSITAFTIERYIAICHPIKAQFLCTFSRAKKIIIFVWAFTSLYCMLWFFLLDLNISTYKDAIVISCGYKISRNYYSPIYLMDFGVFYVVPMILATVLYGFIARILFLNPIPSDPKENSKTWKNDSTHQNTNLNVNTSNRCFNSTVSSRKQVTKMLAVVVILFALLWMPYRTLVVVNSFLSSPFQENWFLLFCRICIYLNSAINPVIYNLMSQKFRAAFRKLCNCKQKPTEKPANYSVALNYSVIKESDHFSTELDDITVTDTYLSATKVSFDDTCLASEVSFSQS
Summary of the method: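 Intracellular calcium fluorescence, read kinetically every second over 3 min, reports TRH-evoked signalling in HEK293 cells carrying TRHR. Test compounds were added 5 min ahead of a 1 nM TRH challenge.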

[6] = target: Thyrotropin-releasing hormone receptor (Homo sapiens) (UniProt P34981); assay: qHTS assay to identify small molecule agonists of the thyrotropin-releasing hormone receptor (TRHR) signaling pathway (AID 1346891; calls by dose curve; further: series mostly up to about 58 µM)
Summary of the method: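 Agonist-mode intracellular calcium readout: kinetic fluorescence over 3 min at 1 s intervals after compound addition to TRHR-HEK293 cells (18 h seeded, 2 h dye-loaded at 37 C). Fifteen concentrations, triplicates.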

[7] = Human pregnane X receptor (PXR) small molecule agonists, qHTS cell viability counter screen (AID 1346977); further: nearly all actives have a fitted effect of over 50% in size
Summary of the method: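 Same-well viability read: CellTiter-Fluor added after 23 hr compound exposure, fluorescence measured 1 hr later. Cells were PXR-Luc HepG2 seeded at 2,000/well in 5% charcoal-stripped FBS medium, rested 5 hr before dosing at 37 C.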

[8] = Caspase-3/7 induction in HepG2 cells by small molecules, qHTS assay (AID 1346978); further: nearly all actives have a fitted effect of over 15% in size
Summary of the method: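 Wild-type HepG2 cells (2,000/well) were settled 5 h at 37 C, 5% CO2, then exposed to compounds in DMSO for 17 h. Caspase-3/7 activity was read by luminescence 30 min after adding Caspase-Glo 3/7 reagent at room temperature.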

[9] = Caspase-3/7 induction in CHO-K1 cells by small molecules, qHTS cell viability counter screen (AID 1346979); further: nearly all actives have a fitted effect of over 35% in size; further: potency means the concentration at half of the fitted maximal effect
Summary of the method: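 Cytotoxicity counter screen: CellTiter-Fluor added to compound-treated wild-type CHO-K1 cells at 16 h (37C, 5% CO2), fluorescence measured 1 h later; same wells as caspase-3/7 measurement.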

[10] = Caspase-3/7 induction in CHO-K1 cells by small molecules, qHTS assay (AID 1346980); further: nearly all actives have a fitted effect of over 15% in size
Summary of the method: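 Wild-type cells were seeded at 1,500 per well and settled 5 hr at 37 C, 5% CO2, then exposed to DMSO-dissolved compounds for 17 hr. Caspase-Glo 3/7 reagent was added, and luminescence was read after 30min at room temperature.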

[11] = Caspase-3/7 induction in HepG2 cells by small molecules, qHTS cell viability counter screen (AID 1346981); further: series mostly up to about 92 µM; nearly all actives have a fitted effect of over 30% in size
Summary of the method: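 HepG2, WT, 2,000 cells/well; 5 hr pre-incubation 37 C/5% CO2; compound pin-transferred from DMSO; 16 hr exposure; CellTiter-Fluor, 1 hr; fluorescence read.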

[12] = target: Nuclear receptor subfamily 1 group I member 2 (Homo sapiens) (UniProt O75469); assay: Human pregnane X receptor (PXR) small molecule agonists, qHTS assay (AID 1346982); further: nearly all actives have a fitted effect of over 35% in size
Nuclear receptor subfamily 1 group I member 2 (Homo sapiens), sequence (O75469 whole entry, looked up): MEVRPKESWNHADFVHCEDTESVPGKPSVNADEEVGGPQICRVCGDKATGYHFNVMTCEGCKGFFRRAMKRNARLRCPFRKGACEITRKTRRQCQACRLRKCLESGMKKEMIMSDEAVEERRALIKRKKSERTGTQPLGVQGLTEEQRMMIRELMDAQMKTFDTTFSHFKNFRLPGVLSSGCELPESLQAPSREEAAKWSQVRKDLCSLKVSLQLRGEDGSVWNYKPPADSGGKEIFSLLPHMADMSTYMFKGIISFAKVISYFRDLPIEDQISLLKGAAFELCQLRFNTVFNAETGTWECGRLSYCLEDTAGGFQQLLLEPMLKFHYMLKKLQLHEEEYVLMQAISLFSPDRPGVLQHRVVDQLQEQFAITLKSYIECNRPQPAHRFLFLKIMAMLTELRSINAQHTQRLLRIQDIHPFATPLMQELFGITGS
Summary of the method: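 Luciferase signal from ONE-Glo (30 min, room temperature) measured activation of hPXR-driven CYP3A4 reporter expression in PXR-Luc HepG2 cells treated with compounds for 24 hr at 37 C.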

[13] = target: Nuclear receptor subfamily 1 group I member 2 (Rattus norvegicus) (UniProt Q9R1A7); assay: Rat pregnane X receptor (rPXR) activation by small molecules, qHTS assay (AID 1346983); details: rPXR luciferase reporter cells, One-Glo luminescence, 24 h; max activation: stronger effect = higher value; further: nearly all actives have a fitted effect of over 20% in size
Nuclear receptor subfamily 1 group I member 2 (Rattus norvegicus), sequence (Q9R1A7 whole entry, looked up): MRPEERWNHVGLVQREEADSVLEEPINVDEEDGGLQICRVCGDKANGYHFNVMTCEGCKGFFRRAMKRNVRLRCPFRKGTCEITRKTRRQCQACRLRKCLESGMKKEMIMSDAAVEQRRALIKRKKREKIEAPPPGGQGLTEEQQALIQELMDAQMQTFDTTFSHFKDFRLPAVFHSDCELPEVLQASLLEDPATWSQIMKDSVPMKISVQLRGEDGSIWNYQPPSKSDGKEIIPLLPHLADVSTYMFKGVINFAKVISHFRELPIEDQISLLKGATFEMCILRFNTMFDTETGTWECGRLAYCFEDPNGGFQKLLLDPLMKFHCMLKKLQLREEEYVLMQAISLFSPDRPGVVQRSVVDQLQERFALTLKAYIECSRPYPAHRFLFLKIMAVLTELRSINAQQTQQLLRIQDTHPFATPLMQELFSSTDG
Summary of the method: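 Cell-based rPXR luciferase reporter assay, 2,000 cells per well, rested 5hr at 37 C before compound addition in DMSO, then 24 hr at 37 C. One-Glo reagent was added and luminescence read after 30 min at room temperature.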

[14] = target: Nuclear receptor subfamily 1 group I member 2 (Homo sapiens) (UniProt O75469); assay: Human pregnane X receptor (PXR) activation by small molecules, qHTS assay (AID 1346985); further: nearly all actives have a fitted effect of over 40% in size
Summary of the method: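 DPX-2 cells (HepG2 co-transfected with a PXR response element and a CYP3A4-promoter luciferase construct) were seeded at 2,000 per well, rested 5 hr at 37C, then exposed to DMSO-dissolved compounds for 24 hr. Activation was read as luciferase luminescence.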

[15] = target: Cytochrome P450 2D6 (Homo sapiens) (UniProt P10635); assay: Cytochrome P450 Family 2 Subfamily D Member 6 (CYP2D6) small molecule antagonists: luciferase reporter qHTS assay (AID 1671196); further: nearly all actives have a fitted effect of over 50% in size; further: potency means the concentration at half of the fitted maximal effect
Cytochrome P450 2D6 (Homo sapiens), sequence (P10635 whole entry, looked up): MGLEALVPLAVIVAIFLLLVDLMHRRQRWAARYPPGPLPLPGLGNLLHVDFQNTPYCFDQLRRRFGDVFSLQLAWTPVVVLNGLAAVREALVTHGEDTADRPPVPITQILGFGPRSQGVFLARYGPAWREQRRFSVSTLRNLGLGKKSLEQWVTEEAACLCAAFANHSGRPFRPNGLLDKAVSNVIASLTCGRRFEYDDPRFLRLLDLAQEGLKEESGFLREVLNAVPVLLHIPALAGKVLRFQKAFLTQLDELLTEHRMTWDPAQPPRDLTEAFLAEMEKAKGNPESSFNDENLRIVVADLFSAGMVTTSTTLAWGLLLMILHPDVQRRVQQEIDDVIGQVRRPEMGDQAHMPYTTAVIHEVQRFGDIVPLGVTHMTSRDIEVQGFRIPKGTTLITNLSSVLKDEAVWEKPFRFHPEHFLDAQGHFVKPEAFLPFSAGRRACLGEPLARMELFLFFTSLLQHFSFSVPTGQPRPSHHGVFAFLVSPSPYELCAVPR
Summary of the method: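 Read-out is luminescence from luciferin formed by CYP2D6 turnover of a proluciferin substrate, recorded as relative luminescence units. Reactions ran 1 h at room temperature after NADPH regeneration solution was added.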

[16] = target: Cytochrome P450 2C19 (Homo sapiens) (UniProt P33261); assay: Cytochrome P450 Family 2 Subfamily C Member 19 (CYP2C19) small molecule antagonists: luciferase reporter qHTS assay (AID 1671197); further: nearly all actives have a fitted effect of over 65% in size; further: potency means the concentration at half of the fitted maximal effect
Cytochrome P450 2C19 (Homo sapiens), sequence (P33261 whole entry, looked up): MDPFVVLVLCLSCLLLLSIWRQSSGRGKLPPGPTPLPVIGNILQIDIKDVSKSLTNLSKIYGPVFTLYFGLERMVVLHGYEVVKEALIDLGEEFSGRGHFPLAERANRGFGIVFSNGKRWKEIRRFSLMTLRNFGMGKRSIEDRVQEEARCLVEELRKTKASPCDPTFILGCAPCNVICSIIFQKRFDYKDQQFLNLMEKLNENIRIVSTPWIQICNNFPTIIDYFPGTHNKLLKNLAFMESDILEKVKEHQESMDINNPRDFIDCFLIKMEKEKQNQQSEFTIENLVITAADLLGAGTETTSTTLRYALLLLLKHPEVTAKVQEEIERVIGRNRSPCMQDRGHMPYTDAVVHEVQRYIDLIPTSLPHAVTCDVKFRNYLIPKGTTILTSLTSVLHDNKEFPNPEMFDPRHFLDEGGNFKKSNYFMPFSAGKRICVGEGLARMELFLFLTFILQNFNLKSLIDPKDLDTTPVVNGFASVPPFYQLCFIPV
Summary of the method: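 Inhibition of CYP2C19 was scored from loss of luminescence in a P450-Glo proluciferin substrate assay, NADPH-started and run 1 h at 37C, with ketoconazole as positive control.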

[17] = target: Cytochrome P450 1A2 (Homo sapiens) (UniProt P05177); assay: Cytochrome P450 Family 1 Subfamily A Member 2 (CYP1A2) small molecule antagonists: luciferase reporter qHTS assay (AID 1671199); further: nearly all actives have a fitted effect of over 50% in size; further: potency means the concentration at half of the fitted maximal effect
Cytochrome P450 1A2 (Homo sapiens), sequence (P05177 whole entry, looked up): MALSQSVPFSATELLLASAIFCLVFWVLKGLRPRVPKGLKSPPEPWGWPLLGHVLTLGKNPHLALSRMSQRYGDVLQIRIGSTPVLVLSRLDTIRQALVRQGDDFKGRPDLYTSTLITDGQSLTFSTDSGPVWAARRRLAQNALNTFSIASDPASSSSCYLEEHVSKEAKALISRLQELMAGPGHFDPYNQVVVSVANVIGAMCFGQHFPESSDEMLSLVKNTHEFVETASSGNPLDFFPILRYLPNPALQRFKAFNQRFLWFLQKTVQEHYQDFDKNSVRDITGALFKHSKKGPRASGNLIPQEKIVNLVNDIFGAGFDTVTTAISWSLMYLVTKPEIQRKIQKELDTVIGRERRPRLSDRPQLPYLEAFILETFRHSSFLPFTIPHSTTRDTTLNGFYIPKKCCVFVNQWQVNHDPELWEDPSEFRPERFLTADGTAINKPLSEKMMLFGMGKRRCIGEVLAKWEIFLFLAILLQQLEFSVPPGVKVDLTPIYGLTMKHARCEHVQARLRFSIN
Summary of the method: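 P450-Glo CYP1A2, 1536-well qHTS: enzyme/proluciferin substrate + cpd (DMSO), 10 min RT; NADPH regen, 1 h RT; detection reagent, 20 min; luminescence, RLU.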

[18] = target: Cytochrome P450 2C9 (Homo sapiens) (UniProt P11712); assay: Cytochrome P450 Family 2 Subfamily C Member 9 (CYP2C9) small molecule antagonists: luciferase reporter qHTS assay (AID 1671198)
Cytochrome P450 2C9 (Homo sapiens), sequence (P11712 whole entry, looked up): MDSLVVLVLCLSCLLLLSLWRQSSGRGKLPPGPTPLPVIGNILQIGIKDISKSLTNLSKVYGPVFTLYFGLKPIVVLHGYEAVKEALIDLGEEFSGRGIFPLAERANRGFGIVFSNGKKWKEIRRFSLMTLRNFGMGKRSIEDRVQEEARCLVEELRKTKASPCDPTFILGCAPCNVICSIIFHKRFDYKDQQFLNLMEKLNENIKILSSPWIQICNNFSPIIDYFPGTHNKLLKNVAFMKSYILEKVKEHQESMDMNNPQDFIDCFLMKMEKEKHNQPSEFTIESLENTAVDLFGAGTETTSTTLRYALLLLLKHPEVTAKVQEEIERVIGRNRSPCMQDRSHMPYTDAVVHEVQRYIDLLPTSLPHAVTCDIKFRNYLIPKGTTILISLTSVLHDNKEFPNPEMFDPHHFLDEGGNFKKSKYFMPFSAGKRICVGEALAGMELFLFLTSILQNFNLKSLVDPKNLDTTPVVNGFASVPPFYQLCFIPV
Summary of the method: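 CYP2C9 activity was measured with a P450-Glo proluciferin substrate. Enzyme–substrate mix was held with compound for 10 min at room temperature, then NADPH regeneration solution was added for 1 h at 37C. Luciferin product was read as luminescence.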

[19] = target: Voltage-gated inwardly rectifying potassium channel KCNH2 (Homo sapiens) (UniProt Q12809); assay: Human Ether-a-go-go-Related Gene (hERG) channel small molecule antagonists: fluorescence cell-based qHTS assay (AID 1671200)
Voltage-gated inwardly rectifying potassium channel KCNH2 (Homo sapiens), sequence (Q12809 whole entry, looked up): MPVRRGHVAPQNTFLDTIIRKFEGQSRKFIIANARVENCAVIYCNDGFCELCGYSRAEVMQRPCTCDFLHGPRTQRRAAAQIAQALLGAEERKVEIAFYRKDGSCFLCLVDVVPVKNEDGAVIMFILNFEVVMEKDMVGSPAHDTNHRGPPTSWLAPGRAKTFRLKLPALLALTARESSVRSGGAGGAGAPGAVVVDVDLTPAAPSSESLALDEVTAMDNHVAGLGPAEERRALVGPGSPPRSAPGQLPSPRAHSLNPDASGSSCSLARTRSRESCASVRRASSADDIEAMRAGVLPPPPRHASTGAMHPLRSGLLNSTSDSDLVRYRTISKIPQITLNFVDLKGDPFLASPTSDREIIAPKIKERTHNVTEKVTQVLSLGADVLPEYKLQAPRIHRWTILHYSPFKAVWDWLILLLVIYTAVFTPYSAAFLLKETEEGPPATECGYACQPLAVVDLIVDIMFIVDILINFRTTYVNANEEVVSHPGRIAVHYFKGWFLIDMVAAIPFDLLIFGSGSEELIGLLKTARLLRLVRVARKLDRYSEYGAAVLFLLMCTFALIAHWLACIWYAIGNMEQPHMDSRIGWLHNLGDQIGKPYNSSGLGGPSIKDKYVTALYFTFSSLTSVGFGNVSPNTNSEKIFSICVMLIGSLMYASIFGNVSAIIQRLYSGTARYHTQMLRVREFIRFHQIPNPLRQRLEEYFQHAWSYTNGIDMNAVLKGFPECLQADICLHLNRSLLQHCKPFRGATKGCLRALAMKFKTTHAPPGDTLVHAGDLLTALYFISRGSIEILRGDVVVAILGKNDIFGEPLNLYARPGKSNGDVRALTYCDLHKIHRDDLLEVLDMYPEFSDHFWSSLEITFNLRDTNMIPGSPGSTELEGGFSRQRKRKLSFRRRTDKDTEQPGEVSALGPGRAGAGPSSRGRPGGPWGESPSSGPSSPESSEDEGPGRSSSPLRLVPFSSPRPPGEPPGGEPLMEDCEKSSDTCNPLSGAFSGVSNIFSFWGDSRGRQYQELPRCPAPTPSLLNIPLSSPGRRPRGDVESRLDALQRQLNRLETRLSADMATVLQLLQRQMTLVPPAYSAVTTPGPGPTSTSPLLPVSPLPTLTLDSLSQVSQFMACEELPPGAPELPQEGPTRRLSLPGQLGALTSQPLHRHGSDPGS
Summary of the method: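 Thallium flux as potassium surrogate: FluxOR II dye loaded 1 h at room temperature into hERG-expressing U2OS cells, then stimulus buffer added after 10 min. Kinetic 480 nm excitation/540 nm emission read, 2 min.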

| Structure (SMILES) | Potency [1] | Potency [2] | Potency [3] | outcome [4] | Potency [5] | Potency [6] | Potency [7] | Potency [8] | Potency [9] | Potency [10] | Potency [11] | Potency [12] | max activation [13] | Potency [14] | Potency [15] | Potency [16] | Potency [17] | Potency [18] | Potency [19] |
| --- | --- | --- | --- | --- | --- | --- | --- | --- | --- | --- | --- | --- | --- | --- | --- | --- | --- | --- | --- |
| CCCCCCCCCCCCCCCCC(C(=O)O)C(O)(CC(=O)O)C(=O)O (centres undefined) | inactive | inactive | inactive | inactive | inactive | inactive | inactive | inactive | inactive | inactive | inactive | inactive | -2.33% | inactive | 34.7 µM (active) | inactive | inactive |  |  |
| CCCCCCCCSCc1cc(C)c(O)c(CSCCCCCCCC)c1 | inactive | inactive | inactive | inactive | inactive | inactive | inactive | inactive | 68.6 µM (active) | inactive | inactive | inactive |  |  | 5.03 µM (active) | 7.1 µM (active) | 25.2 µM (active) | 8.94 µM (active) | inactive |
| Nc1ccc(Cl)c([N+](=O)[O-])c1 | inactive | inactive | inactive | inactive | inactive | inactive | inactive | inactive | 54.5 µM (active) | inactive | inactive |  |  |  | inactive | inactive | 31.7 µM (active) |  |  |
| CCn1c2ccccc2c2ccccc21 | inactive | inactive | inactive | inactive | inactive | inactive | inactive | inactive | inactive | inactive | inactive | inactive |  |  | inactive | 22.4 µM (active) | 3.99 µM (active) |  | inactive |
